A short description of assay [1]: NCI Yeast Anticancer Drug Screen. Data for the rad50 strain (AID 155).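 Note: 0% = growth of vehicle-only cultures of the same strain.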 As to conditions: S. cerevisiae rad50 strain growth inhibition, active compounds read high. The method, boiled down:
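Inhibition values express reduced yeast growth in compound-treated cultures relative to vehicle-treated controls.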

Assay [2] in a line: NCI Yeast Anticancer Drug Screen. Data for the mec2-1 strain (AID 157). As to conditions: S. cerevisiae mec2-1 strain, active compounds read high. The method, boiled down:
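Growth inhibition is read against vehicle-treated controls after compound exposure of the mec2-1 yeast strain, which is defective in DNA damage repair or cell cycle control.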

Assay [3] can be described thus: NCI Yeast Anticancer Drug Screen. Data for the sgs1 mgt1 strain (AID 161).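 Note: 0% = growth of cultures given vehicle only.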 The settings on record: S. cerevisiae sgs1 mgt1 strain, active compounds read high. The method, boiled down: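 Percent growth inhibition was derived by comparing compound-exposed mutant yeast with vehicle-exposed cultures. The strain carries alterations in DNA damage repair.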
A short description of assay [4]: NCI Yeast Anticancer Drug Screen. Data for the cln2 rad14 strain (AID 165).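 Note: 0% = growth equal to vehicle treated cultures.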 The settings on record: S. cerevisiae cln2 rad14 strain, active compounds read high. The method, boiled down: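 Growth inhibition, relative to vehicle-treated controls, is the read-out. The test organism is a yeast strain with defined genetic alterations, cln2 rad14.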
Assay [5] in a line: NCI Yeast Anticancer Drug Screen. Data for the bub3 strain (AID 167). The settings on record: S. cerevisiae bub3 mutant strain, active compounds read high. The method, boiled down:
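Steps: expose the mutant yeast strain to compound; grow alongside vehicle-treated cultures; measure growth; express inhibition against the vehicle cultures.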

Assay [6] in a line: NCI Yeast Anticancer Drug Screen. Data for the mlh1 rad18 strain (AID 175). As to conditions: S. cerevisiae mlh1 rad18 strain growth inhibition, active compounds read high. The method, boiled down:
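Cells of a genetically altered yeast strain, deficient in DNA damage repair, were treated with compound. Their growth was then compared with that of vehicle-treated cultures to give inhibition.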

The mark [7] stands for this setting: at 5.0 µM (retest, dose inferred, filed as 0.5).
Where [8] appears, read: at 50.0 µM (retest, dose inferred, filed as 5.0).

This is part of a sample that, as a whole, favours compounds with a hit. Of some 79,000 tested, about 15% had one in any assay. Unmarked numbers belong to inactive results. Activity calls are given as the source filed them. Cut-off read from the data, not from the text of the source: active = growth inhibition above about 70%; inactive = the rest.

On to `COC(=O)C1C(=O)CC(c2ccccc2)C1c1ccccc1` (configuration not stated), for which the growth inhibition in assay [1] (setting [7]) is 2%; in assay [1] (setting [8]), -4%; in assay [1] (at 50.0 µM), 6.5%; in assay [2] (setting [7]), 1%; in assay [2] (setting [8]), -3%; in assay [2] (at 50.0 µM), -6.25%. In addition, the growth inhibition was -1% in assay [3] (setting [7]); -4% in assay [3] (setting [8]); -7.85% in assay [3] (at 50.0 µM); 0% in assay [4] (setting [7]); -5% in assay [4] (setting [8]); 15.8% in assay [4] (at 50.0 µM). In addition, the growth inhibition was 7% in assay [5] (setting [7]); 10% in assay [5] (setting [8]); 1.2% in assay [5] (at 50.0 µM); 0% in assay [6] (setting [7]); -3% in assay [6] (setting [8]); -0.75% in assay [6] (at 50.0 µM).

Take `COc1ccc2c(c1)n([O-])c1cc(C#N)ccc1[n+]2=O`: the growth inhibition in assay [1] (setting [7]) is 94% (active); in assay [1] (setting [8]), 97% (active); in assay [1] (at 50.0 µM), 96.1% (active); in assay [2] (setting [7]), 50%; in assay [2] (setting [8]), 97% (active); in assay [2] (at 50.0 µM) it was 45.6%. Also, the growth inhibition in assay [3] (setting [7]) was 41%; in assay [3] (setting [8]), 80% (active); in assay [3] (at 50.0 µM) it was 35.9%; in assay [4] (setting [7]) it was 17%; in assay [4] (setting [8]) it was 59%; in assay [4] (at 50.0 µM), -11.7%. The growth inhibition in assay [5] (setting [7]) is 33%; in assay [5] (setting [8]), 87% (active); in assay [5] (at 50.0 µM), 44.9%; in assay [6] (setting [7]), 73% (active); in assay [6] (setting [8]), 96% (active); in assay [6] (at 50.0 µM), 28.6%.

On to `S=c1nc(C(c2ccccc2)c2ccccc2)[nH][nH]1`, for which the growth inhibition was -2% in assay [1] (setting [7]); 1% in assay [1] (setting [8]); 29.1% in assay [1] (at 50.0 µM); -1% in assay [2] (setting [7]); 7% in assay [2] (setting [8]); 1.7% in assay [2] (at 50.0 µM). Moreover, the growth inhibition in assay [3] (setting [7]) is 10%; in assay [3] (setting [8]), 13%; in assay [3] (at 50.0 µM), 40.4%; in assay [4] (setting [7]) it was 0%; in assay [4] (setting [8]) it was -2%; in assay [4] (at 50.0 µM), 28.1%. Also, the growth inhibition in assay [5] (setting [7]) is 1%; in assay [5] (setting [8]) it was 27%; in assay [5] (at 50.0 µM) it was 11.6%; in assay [6] (setting [7]), -3%; in assay [6] (setting [8]), 3%; in assay [6] (at 50.0 µM), 65.5%.

For `CC(C)c1cc2c(cc1O)C[C@@]1(O)CCCC(C)(C)C1CC2` (some centres not stated), the growth inhibition in assay [1] (setting [7]) is 8%; in assay [1] (setting [8]), 97% (active); in assay [1] (at 50.0 µM) it was 90.6% (active); in assay [2] (setting [7]), 3%; in assay [2] (setting [8]), 97% (active); in assay [2] (at 50.0 µM), 92.3% (active). In addition, the growth inhibition was 3% in assay [3] (setting [7]); 92% (active) in assay [3] (setting [8]); 91.2% (active) in assay [3] (at 50.0 µM); -16% in assay [4] (setting [7]); 96% (active) in assay [4] (setting [8]); 90% (active) in assay [4] (at 50.0 µM). The growth inhibition is 7% in assay [5] (setting [7]); 96% (active) in assay [5] (setting [8]); 91.2% (active) in assay [5] (at 50.0 µM); 10% in assay [6] (setting [7]); 95% (active) in assay [6] (setting [8]); 90.2% (active) in assay [6] (at 50.0 µM).

As for `COc1ccc(C2=C/C(=C3\C(=O)Oc4ccccc4C3=O)SS2)cc1`, the growth inhibition was 0% in assay [1] (setting [7]); 32% in assay [1] (setting [8]); -5.95% in assay [1] (at 50.0 µM); -2% in assay [2] (setting [7]); 7% in assay [2] (setting [8]); -1.6% in assay [2] (at 50.0 µM). Moreover, the growth inhibition is 2% in assay [3] (setting [7]); 50% in assay [3] (setting [8]); -3.75% in assay [3] (at 50.0 µM); 1% in assay [4] (setting [7]); 36% in assay [4] (setting [8]); 38.5% in assay [4] (at 50.0 µM). The growth inhibition is 3% in assay [5] (setting [7]); 24% in assay [5] (setting [8]); -3.75% in assay [5] (at 50.0 µM); -2% in assay [6] (setting [7]); 32% in assay [6] (setting [8]); 1.2% in assay [6] (at 50.0 µM).

Regarding `CCCCCCCCCCCCNCc1ccc(O)c(OC)c1`, the growth inhibition in assay [1] (setting [7]) was 95% (active); in assay [1] (setting [8]) it was 97% (active); in assay [1] (at 50.0 µM), 97.3% (active); in assay [2] (setting [7]), 97% (active); in assay [2] (setting [8]), 98% (active); in assay [2] (at 50.0 µM), 97.4% (active). Further, the growth inhibition is 99% (active) in assay [3] (setting [7]); 97% (active) in assay [3] (setting [8]); 44.1% in assay [3] (at 50.0 µM); 93% (active) in assay [4] (setting [7]); 97% (active) in assay [4] (setting [8]); 95.7% (active) in assay [4] (at 50.0 µM). Also, the growth inhibition is 96% (active) in assay [5] (setting [7]); 97% (active) in assay [5] (setting [8]); 97.8% (active) in assay [5] (at 50.0 µM); 98% (active) in assay [6] (setting [7]); 97% (active) in assay [6] (setting [8]); 97.5% (active) in assay [6] (at 50.0 µM).

Consider `N=c1c2ccccc2cc2c3ccccc3ccn12`, for which the growth inhibition in assay [1] (setting [7]) was 45%; in assay [1] (setting [8]), 93% (active); in assay [1] (at 50.0 µM) it was 97.3% (active); in assay [2] (setting [7]), 47%; in assay [2] (setting [8]), 97% (active); in assay [2] (at 50.0 µM), 98% (active). The growth inhibition was 56% in assay [3] (setting [7]); 95% (active) in assay [3] (setting [8]); 97.8% (active) in assay [3] (at 50.0 µM); 54% in assay [4] (setting [7]); 93% (active) in assay [4] (setting [8]); 86% (active) in assay [4] (at 50.0 µM). In addition, the growth inhibition is 57% in assay [5] (setting [7]); 95% (active) in assay [5] (setting [8]); 96.5% (active) in assay [5] (at 50.0 µM); 60% in assay [6] (setting [7]); 96% (active) in assay [6] (setting [8]); 96.1% (active) in assay [6] (at 50.0 µM).

For `CCN(c1ccc(C=O)cc1)c1ccc([N+](=O)[O-])cc1[N+](=O)[O-]`, the growth inhibition in assay [1] (setting [7]) is 3%; in assay [1] (setting [8]), 33%; in assay [1] (at 50.0 µM), 50.5%; in assay [2] (setting [7]), -1%; in assay [2] (setting [8]), 30%; in assay [2] (at 50.0 µM), 26.2%. The growth inhibition was 3% in assay [3] (setting [7]); 70% (active) in assay [3] (setting [8]); 74% (active) in assay [3] (at 50.0 µM); 1% in assay [4] (setting [7]); 11% in assay [4] (setting [8]); 18.2% in assay [4] (at 50.0 µM). The growth inhibition was 2% in assay [5] (setting [7]); 23% in assay [5] (setting [8]); 7.85% in assay [5] (at 50.0 µM); 8% in assay [6] (setting [7]); 59% in assay [6] (setting [8]); 38.7% in assay [6] (at 50.0 µM).

Regarding `Cc1cc(C)c(Cc2ccccc2O)cc1Cc1ccccc1O`, the growth inhibition in assay [1] (setting [7]) is 33%; in assay [1] (setting [8]) it was 47%; in assay [1] (at 50.0 µM), 90.5% (active); in assay [2] (setting [7]), 35%; in assay [2] (setting [8]), 46%; in assay [2] (at 50.0 µM), 91.7% (active). The growth inhibition in assay [3] (setting [7]) was 80% (active); in assay [3] (setting [8]) it was 97% (active); in assay [3] (at 50.0 µM) it was 92.5% (active); in assay [4] (setting [7]), 65%; in assay [4] (setting [8]), 99% (active); in assay [4] (at 50.0 µM), 90.7% (active). In addition, the growth inhibition in assay [5] (setting [7]) was 87% (active); in assay [5] (setting [8]) it was 98% (active); in assay [5] (at 50.0 µM), 90.1% (active); in assay [6] (setting [7]), 34%; in assay [6] (setting [8]), 38%; in assay [6] (at 50.0 µM) it was 89.7% (active).

Values taken from PubChem BioAssay (NCI).
